Hits are enriched below; roughly 19% of the tested compounds scored in any of these assays.
IL1B secr inh: inhibitors of inflammasome signaling (IL-1 beta secretion); THP-1 LPS/ATP IL-1B secretion, AlphaLISA, 16 h; hits give low values; activity change, % at 57.5 µM; 360,000 compounds, 4.7% hits; in the data active = activity change below about -50%; inconclusive = mostly about -30% to -49%
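Secreted IL-1B measured by AlphaLISA bead assay after 16 h compound exposure of THP-1 cells; compounds (final up to 57.5 uM) added 1 h before LPS (250 ng/mL) and ATP (1.25 mM) stimulation; lower signal means less secretion.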
HT1080NT lethal: kills 2HG-producing HT-1080-NT fibrosarcoma cells. Potency, µM (series often up to 46.1 µM), usual class: cytotoxic. HT-1080-NT fibrosarcoma viability, CellTiter-Glo ATP luminescence, 48 h. AID 686970. 360,000 compounds, 1.6% hits;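 note: NT is the 2HG producing partner of a matched IDH1 knockdown line; nearly all actives have a fitted effect of over 55% in size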
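HT-1080-NT fibrosarcoma cells (2HG-overproducing), 750 cells/well in RPMI with 5% FBS, dosed after 2 h and incubated 48 h at 37C. CellTiter-Glo luminescence normalized to DMSO and no-cell wells; concentration-response curves fitted and classed.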
TDP1 cell CPT: DT40-hTDP1 cell growth loss with CPT; Potency, µM (series often up to 46.2 µM), actives largely listed as inhibitors; chicken DT40 Tdp1-/-;hTDP1 cells + 20 nM CPT, ATP luminescence, 48 h; AID 686979; 420,000 compounds, 12% hits; note: nearly all actives have a fitted effect of over 55% in size
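Chicken DT40 Tdp1-/- cells stably complemented with human TDP1 were seeded at 400 cells/well in medium containing 20 nM camptothecin, exposed to pin-transferred compounds, and grown at 37 °C for at least 48 hr. Viability was read as ATP luminescence.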
ELG1 DNA repair: ELG1-dependent DNA repair inhibition | HEK293T ELG1-luciferase reporter, luminescence, 16 h; DNA damage induced by 5-fluorouridine | Potency, µM (series often up to 46.1 µM), most hits filed as inhibitors | 330,000 compounds, 2.3% hits; note: nearly all actives have a fitted effect of over 55% in size
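DMSO vehicle served as the neutral condition. Each well held 2,000 cells given 5-fluorouridine plus compound; after 16 hr at 37 °C/5% CO2, ONE-Glo was added and luciferase measured 30 min later.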
HT1080 IDH1KD tx: kills HT-1080 cells with IDH1 knockdown; HT-1080 IDH1 knockdown viability, ATP luminescence, 48 h; Potency, µM (series often up to 46.1 µM), hits mostly cytotoxic; 360,000 compounds, 2% hits; AID 686971
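After a 2 h attachment period, IDH1KD HT-1080 cells took pin-transferred compound for 48 h at 37 °C; ATP-based luminescence after 10 min room-temperature reagent incubation reported viability.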
TDP1 cell noCPT: qHTS for Inhibitors of human tyrosyl-DNA phosphodiesterase 1 (TDP1): qHTS in cells in absence of CPT. DT40 Tdp1-/- hTDP1 cells, no CPT, ATP luminescence, 48 h. Potency, µM (top dose mostly 46.2 µM), usual class: inhibitors. 420,000 compounds, 15% hits. AID 686978, 2013; note: nearly all actives have a fitted effect of over 55% in size
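A cellular qHTS used chicken DT40 cells lacking endogenous Tdp1 but carrying stably transfected human TDP1. Compounds were applied without camptothecin, and cell growth kinetics were judged by ATP-dependent luminescence after ≥48 hr.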
A number is an active result; n = inactive; u = inconclusive; x = not tested or not shown. Unless noted, calls come from the whole dose curve; as a rule, active = well fitted curve in the direction sought with a large enough effect; inconclusive = small, poorly fitted or top-dose-only effect, or another doubt; inactive = no such curve, though single readings can be large; an effect the other way counts as inactive or inconclusive.

SMILES | IL1B secr inh | HT1080NT lethal | TDP1 cell CPT | ELG1 DNA repair | HT1080 IDH1KD tx | TDP1 cell noCPT
CCCCC(CC)Cn1c(O)c(/C=C2\C=NN=C2c2ccccc2)sc1=S (stereo unspecified) | -104 | n | u | u | n | u
CCOc1ccccc1CNC(=O)C1CCN(C(=O)N2CC(C)Oc3ccc(C)cc32)CC1 (stereo unspecified) | n | n | 21µM | u | n | u
CC(=O)c1cccc(NC(=O)c2ccccc2OCc2ccc(F)cc2)c1 | n | n | n | n | n | n
CCc1ccc(S(=O)(=O)N/N=C\c2ccc3c(c2)OCO3)cc1 | n | n | n | n | n | n
COc1ccc(NC(=O)c2sc3nc(N4CCOCC4)c4c(c3c2N)CCCC4)c(OC)c1 | n | n | n | n | n | n
O=S(=O)(NCc1cccs1)c1ccc(Br)cc1 | n | n | n | n | n | n
O=C(C1=C[C@@H](c2coc3ccccc3c2=O)C[C@@H](OCc2ccc(CO)cc2)O1)N1CCN(Cc2ccc3c(c2)OCO3)CC1 | u | n | 21µM | u | n | 15µM
CCOc1cc(-c2sc(Nc3ccccc3)n[n+]2C)ccc1OC | n | n | u | n | n | n
CCCCCCCCCCCCCCCCn1cc[n+](C)c1 | -96 | 16µM | 0.46µM | 7.3µM | 21µM | 0.46µM
COc1ccccc1C(=O)N/N=C(\C)c1cccnc1 | n | n | n | x | n | n
COc1cc([N+](=O)[O-])ccc1NC(=O)NCC1CCN(Cc2ccc(Cl)cc2)CC1 | -79 | u | u | 23µM | u | u
O=C(N/N=C1\C(=O)c2cccc3cccc1c23)c1ccc(O)cc1 | n | n | u | u | n | u
CCN(CC)c1nn2c(=O)c(C(=O)NCCc3ccccc3C)cnc2s1 | x | x | 16µM | x | x | u
COc1cc(-c2nn3c(-c4cccnc4)nnc3s2)cc(OC)c1OC | n | n | u | u | n | u
CCOc1cccc2sc(=NC(=O)CCS(=O)(=O)c3ccccc3)n(CC)c12 | n | n | u | n | n | 12µM
CCOc1ccc(CNc2nc3nc(C)c(Cc4ccccc4)c(=O)n3[nH]2)cc1 | x | x | n | x | x | n
O=c1[nH]cnc2c([N+](=O)[O-])cccc12 | n | n | n | n | n | n
COc1ccccc1CNc1ncnc2onc(-c3ccc(Cl)cc3)c12 | x | x | u | x | x | 21µM
CC(C)[C@@H](C)/C=C/[C@@H](C)[C@H]1CC[C@H]2/C(=C/C=C3\C[C@@H](O)CC[C@@H]3C)CCC[C@]12C | x | x | u | x | x | 17µM
COc1ccc(NC(=O)/C(C#N)=C/c2ccc(-c3ccc(Cl)c(C(=O)O)c3)o2)cc1 | n | n | 18.4µM | u | n | u
COCCN(C(=O)c1csnn1)C(C(=O)NC1CCCCC1)c1ccccc1F (stereo unspecified) | n | n | n | n | n | u
CN(Cc1ccco1)c1ncnc2ccc(-c3ccc4c(ccn4C)c3)cc12 | x | x | x | n | x | x
CSc1ncc(Cl)c(C(=O)Nc2ccccc2Br)n1 | n | n | n | n | n | u
CC(=O)Nc1ccc(C(=O)OCC(=O)Nc2c(C)n(C)n(-c3ccccc3)c2=O)cc1 | n | n | n | u | n | n
Cc1cc(Br)ccc1SCC(=O)NCC(c1ccco1)N1CCCCC1 (stereo unspecified) | n | n | 18µM | n | n | u
SMILES | IL1B secr inh | HT1080NT lethal | TDP1 cell CPT | ELG1 DNA repair | HT1080 IDH1KD tx | TDP1 cell noCPT
COc1ccc(CCNC(=O)Cn2c(=O)nc(-c3ccccc3)c3ccccc32)cc1OC | x | x | n | x | x | n
O=S(=O)(Nc1nc2ccccc2nc1Nc1ccccc1Br)c1ccccc1 | x | x | n | x | x | n
CCOC(=O)c1c(NC(=O)C(C)NCc2ccco2)sc2c1CCC(C)C2 (stereo unspecified) | u | n | u | n | u | 21µM
O=C(/C=C/c1ccc(O)c(O)c1)c1ccc(S(=O)(=O)N2CCCCCC2)cc1 | -74 | n | 4.6µM | n | n | 5.2µM
CCOC(=O)/C=C/C(=O)Nc1ccc(S(=O)(=O)N2CCCCCC2)cc1 | -88 | n | u | n | u | u
CC(C)c1ccc(NC(=O)c2ccc(-c3ccnn3C)c3ccoc23)cc1 | n | 15µM | 16µM | x | 18µM | 21µM
O=C1/C(=C/c2ccccc2)NC(=S)N1C(c1ccccc1)c1ccccc1 | n | u | 4.6µM | n | 9.2µM | 5.8µM
CCc1nc2sc3c(c2c(=O)n1NC(=O)CCl)CCCC3 | -77 | n | 21µM | n | u | u
O=C(O)c1ccc(N2C(=O)CC(N3CCN(c4cccc(C(F)(F)F)c4)CC3)C2=O)cc1 (stereo unspecified) | n | n | n | n | n | n
Cc1cccc(OCc2nnc(SCC(=O)O)n2-c2ccccc2)c1 | n | n | n | n | n | n
CCc1nc2ccc(C(=O)Nc3ccc(OC)c(OC)c3)cn2c1N(CCC(C)C)CCN(C)C | n | u | u | x | u | u
C#CCNC(=O)C1=C[C@H](c2csc3ccccc23)C[C@H](OCc2ccc(CO)cc2)O1 | n | n | u | u | n | 16.4µM
COC(=O)c1cc(OC)c(OC)cc1NC(=O)CCc1ccc(C)o1 | n | n | u | u | n | u
Cc1cc(C)n(CCC(=O)N=Nc2c(O)[nH]c3ccccc23)n1 | n | n | n | n | n | n
COc1cccc(C2=CC(c3ccc(C)cc3)n3ncnc3N2)c1 (stereo unspecified) | x | x | x | n | x | x
COc1ccc(N=C2NC(=O)/C(=C/c3ccco3)S2)cc1 | -55 | n | u | u | n | u
O=C1c2ccccc2C(=Cc2cccnc2)c2ccccc21 | n | n | n | x | n | u
CN(C)C(=S)Oc1ccccc1-c1ccccc1OC(=S)N(C)C | n | n | u | n | n | u
Cc1ccc(Cn2c(CN3CCC(C(=O)O)CC3)cc3ccccc32)cc1 | x | x | n | x | x | n
COc1ccc(C(=O)/C=C/c2ccc(OC)c(Cn3nnc4ccccc43)c2)cc1 | u | n | 18.4µM | u | n | 20.6µM

From PubChem
